For 5 compounds, composite z-score and z-score results are on record in PubChem BioAssay.

Each structure is given as a SMILES string. The source made the active and inactive calls.

In test [1] the test system is PRMT1 (protein arginine N-methyltransferase 1). Briefly: PRMT1 binders on small-molecule microarrays, primary screen, biochemical, small-molecule microarray, 635 nm fluorescence (AID 1088).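 Also: binding of Prmt1 protein to compounds spotted on small-molecule microarray slides.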 To be noted: small-molecule microarray binding, higher = more signal.
Test [2] is described as follows: yeast growth modulation, basal conditions, primary screen, YJM789 clinical isolate, OD600, 24 h (AID 1089).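 Also: growth of clinical yeast isolate S. cerevisiae YJM 789 seeded 1000 cells per well; test concentration not given here.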 To be noted: S. cerevisiae YJM789 growth, higher = more signal, called active from +8 up or from −8 down.
Test [3] can be described thus: fission yeast growth modulation, primary screen, strain 972, OD600, 24 h, no modulator (AID 1090).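 Also: basal condition with compound alone and no growth modifier present; test concentration not given here.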 To be noted: S. pombe 972 growth, higher = more signal, called active from +8 up or from −8 down.
Test [4] can be described thus: S. cerevisiae growth modulation with rapamycin, primary screen, strain BY4716, OD600, 96 h (AID 1091). Also: test concentration not given here. To be noted: higher = more signal, called active from +8 up or from −8 down.
Test [5] has as its target Torsin-1A-interacting protein 2 (Homo sapiens) (UniProt Q8NFQ8). Briefly: LULL1 binders on small-molecule microarray, primary screen, cell lysate, human LULL1 lysate, 635/667 nm fluorescence (AID 1092).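 Also: probe is lysate of COS7 cells overexpressing human LULL1; score merges per-feature 667 nm fluorescence with signal-to-noise.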 To be noted: hLULL1 lysate binding, 635 nm fluorescence, higher = more signal.
Test [6] can be described thus: E. coli growth modulation, two-sided OD650, primary screen, E. coli filamentation project, strain DRC41, 24 h (AID 1093).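 Also: MC1000 strain lacking acrAB efflux and sulA so SOS filamentation is blocked; test concentration not given here.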 To be noted: OD650, 24 h, higher = more signal, called active from +8 up or from −8 down.
Test [7] can be described thus: small-molecule microarray binders of probe aLefty2, primary screen, biochemical, biotinylated probe, 635/667 nm fluorescence (AID 1094).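 Also: score merges spot fluorescence near 667 nm with spot signal-to-noise ratio.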 To be noted: higher = more signal.
Test [8] concerns Noggin (protein binding on small-molecule microarray). Briefly: Noggin binders on small-molecule microarray, primary screen, biochemical, 635/667 nm fluorescence (AID 1095).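 Also: score merges 667 nm feature fluorescence with signal to noise over triplicate slides.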 To be noted: 635 nm fluorescence, higher = more signal.
The target in test [9] is Neurogenic locus notch homolog protein 3 (Homo sapiens) (UniProt Q9UM47). Briefly: NOTCH3 binders on small-molecule microarray, primary screen, biochemical, 635/667 nm fluorescence (AID 1096). To be noted: NOTCH3 binding, 635 nm fluorescence, higher = more signal.
The nature of test [10]: small-molecule microarray binders of probe aEGFR, primary screen, biochemical, biotinylated probe, 635/667 nm fluorescence (AID 1097).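 Also: probe is a biotinylated anti-EGFR antibody binding compounds printed on slides; score combines fluorescence near 667 nm and signal to noise of each spot.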 To be noted: higher = more signal.
Test [11] relates to Plasmodium falciparum Sir2 (PF13_0152, Sir2A). Briefly: pfSir2 binders on small-molecule microarrays, primary screen, biochemical, small-molecule microarray, 635 nm fluorescence (AID 1098).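 Also: score merges spot fluorescence intensity with its signal-to-noise ratio.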 To be noted: small-molecule microarray binding, fluorescence 635 nm; higher = more signal.
Test [12] is described as follows: small-molecule microarray binders of probe aDKK1, primary screen, biochemical, biotinylated probe, 635/667 nm fluorescence (AID 1099).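 Also: score merges 667nm spot fluorescence with signal to noise across triplicate slides; reference of the scale not given here.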 To be noted: higher = more signal.
The nature of test [13]: small-molecule microarray binders of probe aCHRDL2, primary screen, biochemical, biotinylated probe, 635/667 nm fluorescence (AID 1100). To be noted: higher = more signal.
Test [14] in a line: splicing luciferase reporter signal modulators, primary screen, spliceosome inhibition project, cell-based, HEK293, splice +/- reporter (AID 1101).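 Also: HEK293 cells carrying a splicing-competent luciferase reporter gene; test concentration not given here.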 To be noted: luminescence, 24 h, higher = more signal, called active from +8 up or from −8 down. In general terms: In a reporter assay the amount or activity of a reporter protein is the signal.
Test [15] concerns the target Fibroblast growth factor 10 (Homo sapiens) (UniProt O15520). Briefly: FGF10 binders on small-molecule microarrays, primary screen, biochemical, small-molecule microarray, 635 nm fluorescence (AID 1102). To be noted: FGF10 binding, fluorescence 635 nm, higher = more signal.
For test [16], the system named is glycogen synthase kinase-3 (GSK3A per assay name; protocol says GSK3B). Briefly: GSK3 binders on small-molecule microarrays, primary screen, biochemical, small-molecule microarray, 635 nm fluorescence, GSK3A (AID 1103). Also: the record names both GSK3A and GSK3B. To be noted: small-molecule microarray binding, fluorescence 635 nm; higher = more signal.
The target in test [17] is Epidermal growth factor receptor (Homo sapiens) (UniProt P00533). Briefly: EGFR binders on small-molecule microarrays, primary screen, biochemical, small-molecule microarray, 635 nm fluorescence (AID 1104).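 Also: score merges 667 nm emission intensity with spot signal to noise over triplicate slides.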 To be noted: EGFR binding, higher = more signal.
Test [18] deals with Follistatin-related protein 3 (Homo sapiens) (UniProt O95633). Briefly: FSTL3 binders on small-molecule microarrays, primary screen, biochemical, small-molecule microarray, 635 nm fluorescence (AID 1105).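 Also: score merges emission near 667 nm and signal to noise per printed spot across three slides.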 To be noted: FSTL3 binding, higher = more signal.
Test [19] concerns the target Dickkopf-related protein 1 (Homo sapiens) (UniProt O94907). Briefly: DKK1 binders on small-molecule microarrays, primary screen, biochemical, small-molecule microarray, 635 nm fluorescence scan (AID 1106).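 Also: score merges emission near 667 nm with signal to noise over three replicate slides.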 To be noted: DKK1 binding, higher = more signal.
Test [20] deals with Inhibin beta A chain (activin A). Briefly: INHBA (activin A) binders on microarrays, primary screen, biochemical, small-molecule microarray, 635 nm fluorescence scan (AID 1107).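 Also: mouse activin A protein probed at 4.33 µg/mL on printed slides; score merges bound-protein fluorescence near 667 nm with spot signal-to-noise.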 To be noted: small-molecule microarray binding, higher = more signal.

Dickkopf-related protein 1 (Homo sapiens), sequence (O94907 whole entry, looked up): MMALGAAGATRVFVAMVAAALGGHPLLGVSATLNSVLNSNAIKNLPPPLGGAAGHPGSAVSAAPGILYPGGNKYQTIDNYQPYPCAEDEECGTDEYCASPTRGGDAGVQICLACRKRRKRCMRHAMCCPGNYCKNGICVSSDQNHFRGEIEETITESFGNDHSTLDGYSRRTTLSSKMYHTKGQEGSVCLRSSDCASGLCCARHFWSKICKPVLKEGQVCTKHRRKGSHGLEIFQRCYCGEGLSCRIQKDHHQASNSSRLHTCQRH
Epidermal growth factor receptor (Homo sapiens), sequence (P00533 whole entry, looked up): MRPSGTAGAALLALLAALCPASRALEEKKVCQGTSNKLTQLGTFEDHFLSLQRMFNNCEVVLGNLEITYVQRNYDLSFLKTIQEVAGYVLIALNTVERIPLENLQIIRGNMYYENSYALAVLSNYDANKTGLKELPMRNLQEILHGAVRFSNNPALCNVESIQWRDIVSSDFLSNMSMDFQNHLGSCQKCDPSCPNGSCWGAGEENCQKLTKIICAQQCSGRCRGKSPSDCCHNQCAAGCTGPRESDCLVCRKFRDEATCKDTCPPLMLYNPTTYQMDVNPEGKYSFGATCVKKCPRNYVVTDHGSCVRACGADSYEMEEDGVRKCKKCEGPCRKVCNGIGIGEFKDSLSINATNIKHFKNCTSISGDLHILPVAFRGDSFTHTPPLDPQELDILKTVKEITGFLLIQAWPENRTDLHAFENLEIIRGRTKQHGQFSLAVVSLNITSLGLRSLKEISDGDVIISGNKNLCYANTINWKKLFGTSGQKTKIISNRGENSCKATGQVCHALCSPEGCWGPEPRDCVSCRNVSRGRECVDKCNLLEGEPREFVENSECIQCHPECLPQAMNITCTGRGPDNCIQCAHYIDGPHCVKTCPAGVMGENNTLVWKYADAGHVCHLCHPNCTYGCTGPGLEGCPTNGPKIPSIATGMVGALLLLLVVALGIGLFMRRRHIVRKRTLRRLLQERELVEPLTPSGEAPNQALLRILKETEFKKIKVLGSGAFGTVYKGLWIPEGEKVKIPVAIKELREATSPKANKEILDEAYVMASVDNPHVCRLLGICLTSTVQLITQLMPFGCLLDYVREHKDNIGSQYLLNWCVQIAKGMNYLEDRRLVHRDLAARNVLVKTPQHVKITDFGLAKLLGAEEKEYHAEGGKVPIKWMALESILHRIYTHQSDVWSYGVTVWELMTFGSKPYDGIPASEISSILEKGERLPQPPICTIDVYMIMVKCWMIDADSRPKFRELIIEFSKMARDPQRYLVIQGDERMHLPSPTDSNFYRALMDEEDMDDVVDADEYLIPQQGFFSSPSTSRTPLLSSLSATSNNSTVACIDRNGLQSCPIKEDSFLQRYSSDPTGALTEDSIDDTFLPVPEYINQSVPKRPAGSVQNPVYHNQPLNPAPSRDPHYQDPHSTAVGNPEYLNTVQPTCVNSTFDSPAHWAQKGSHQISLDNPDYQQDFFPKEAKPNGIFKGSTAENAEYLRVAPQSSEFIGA
Neurogenic locus notch homolog protein 3 (Homo sapiens), sequence (Q9UM47 whole entry, looked up): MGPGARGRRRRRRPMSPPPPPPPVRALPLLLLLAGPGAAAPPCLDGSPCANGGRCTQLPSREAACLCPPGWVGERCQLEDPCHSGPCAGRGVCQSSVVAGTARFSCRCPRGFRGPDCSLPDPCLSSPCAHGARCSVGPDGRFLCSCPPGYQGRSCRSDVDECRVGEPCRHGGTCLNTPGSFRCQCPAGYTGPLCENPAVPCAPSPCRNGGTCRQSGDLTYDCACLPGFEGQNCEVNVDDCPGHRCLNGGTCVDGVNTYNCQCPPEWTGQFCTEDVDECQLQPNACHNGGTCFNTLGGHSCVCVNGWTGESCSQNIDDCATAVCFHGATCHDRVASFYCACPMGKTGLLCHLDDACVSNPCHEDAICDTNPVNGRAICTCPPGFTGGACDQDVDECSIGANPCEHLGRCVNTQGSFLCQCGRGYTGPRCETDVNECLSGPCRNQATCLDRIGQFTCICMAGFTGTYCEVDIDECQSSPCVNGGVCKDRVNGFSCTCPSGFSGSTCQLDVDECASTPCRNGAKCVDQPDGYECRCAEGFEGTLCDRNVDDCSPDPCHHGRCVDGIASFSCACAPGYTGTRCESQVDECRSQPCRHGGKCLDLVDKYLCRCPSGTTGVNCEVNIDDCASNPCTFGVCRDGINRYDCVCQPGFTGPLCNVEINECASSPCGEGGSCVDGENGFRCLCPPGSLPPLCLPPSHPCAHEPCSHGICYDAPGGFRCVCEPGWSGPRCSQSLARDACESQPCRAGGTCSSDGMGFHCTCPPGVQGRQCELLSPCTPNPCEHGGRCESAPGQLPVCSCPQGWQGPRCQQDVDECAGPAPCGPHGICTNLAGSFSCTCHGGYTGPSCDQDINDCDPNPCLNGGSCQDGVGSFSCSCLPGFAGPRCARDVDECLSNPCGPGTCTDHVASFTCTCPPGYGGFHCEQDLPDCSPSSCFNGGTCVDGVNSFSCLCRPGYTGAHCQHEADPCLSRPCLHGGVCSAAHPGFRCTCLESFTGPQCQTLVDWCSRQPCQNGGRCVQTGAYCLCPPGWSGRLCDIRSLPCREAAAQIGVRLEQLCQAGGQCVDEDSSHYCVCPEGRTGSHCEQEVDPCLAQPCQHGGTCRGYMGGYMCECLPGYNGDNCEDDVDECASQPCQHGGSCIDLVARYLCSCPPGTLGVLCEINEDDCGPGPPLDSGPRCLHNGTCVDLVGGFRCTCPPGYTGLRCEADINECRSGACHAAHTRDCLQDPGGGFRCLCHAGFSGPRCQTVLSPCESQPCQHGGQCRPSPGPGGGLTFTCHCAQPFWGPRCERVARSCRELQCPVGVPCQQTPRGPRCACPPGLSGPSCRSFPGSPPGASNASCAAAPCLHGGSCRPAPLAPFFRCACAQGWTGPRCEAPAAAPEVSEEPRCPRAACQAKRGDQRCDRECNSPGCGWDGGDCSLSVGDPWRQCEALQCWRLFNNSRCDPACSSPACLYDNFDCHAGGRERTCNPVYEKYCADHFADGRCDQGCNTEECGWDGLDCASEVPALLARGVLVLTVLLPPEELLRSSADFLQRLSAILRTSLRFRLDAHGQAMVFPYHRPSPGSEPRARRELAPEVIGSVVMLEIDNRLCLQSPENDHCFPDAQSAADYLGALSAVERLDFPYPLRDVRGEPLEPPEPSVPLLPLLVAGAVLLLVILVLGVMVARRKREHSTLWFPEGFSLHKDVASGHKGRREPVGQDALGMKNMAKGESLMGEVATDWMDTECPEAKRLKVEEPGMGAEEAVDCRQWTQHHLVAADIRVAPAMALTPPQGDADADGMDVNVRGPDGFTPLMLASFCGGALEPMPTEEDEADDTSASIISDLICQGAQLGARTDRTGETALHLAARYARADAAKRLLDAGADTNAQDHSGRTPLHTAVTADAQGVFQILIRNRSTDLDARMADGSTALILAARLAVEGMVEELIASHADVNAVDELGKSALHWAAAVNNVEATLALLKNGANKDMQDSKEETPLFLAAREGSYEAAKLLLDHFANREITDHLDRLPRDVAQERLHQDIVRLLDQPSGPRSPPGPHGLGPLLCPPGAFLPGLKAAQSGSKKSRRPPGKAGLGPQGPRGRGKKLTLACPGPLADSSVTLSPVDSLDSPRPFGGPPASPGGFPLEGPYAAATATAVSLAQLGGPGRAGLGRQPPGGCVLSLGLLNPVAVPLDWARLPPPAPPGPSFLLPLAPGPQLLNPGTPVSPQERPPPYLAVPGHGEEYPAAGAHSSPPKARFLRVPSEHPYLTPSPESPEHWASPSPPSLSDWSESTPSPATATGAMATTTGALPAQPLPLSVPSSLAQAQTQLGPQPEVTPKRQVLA
Torsin-1A-interacting protein 2 (Homo sapiens), sequence (Q8NFQ8 whole entry, looked up): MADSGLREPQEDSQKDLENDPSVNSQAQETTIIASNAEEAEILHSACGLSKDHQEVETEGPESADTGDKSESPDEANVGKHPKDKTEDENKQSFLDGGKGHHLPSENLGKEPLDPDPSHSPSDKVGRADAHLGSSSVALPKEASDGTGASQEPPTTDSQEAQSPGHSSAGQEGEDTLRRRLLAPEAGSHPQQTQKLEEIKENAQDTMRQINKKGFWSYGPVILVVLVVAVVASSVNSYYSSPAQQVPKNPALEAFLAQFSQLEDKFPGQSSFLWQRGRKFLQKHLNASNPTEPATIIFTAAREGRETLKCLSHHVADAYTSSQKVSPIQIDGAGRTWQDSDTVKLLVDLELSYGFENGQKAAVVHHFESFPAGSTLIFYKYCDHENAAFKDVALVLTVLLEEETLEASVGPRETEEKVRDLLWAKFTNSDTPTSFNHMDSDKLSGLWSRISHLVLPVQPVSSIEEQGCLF
Follistatin-related protein 3 (Homo sapiens), sequence (O95633 whole entry, looked up): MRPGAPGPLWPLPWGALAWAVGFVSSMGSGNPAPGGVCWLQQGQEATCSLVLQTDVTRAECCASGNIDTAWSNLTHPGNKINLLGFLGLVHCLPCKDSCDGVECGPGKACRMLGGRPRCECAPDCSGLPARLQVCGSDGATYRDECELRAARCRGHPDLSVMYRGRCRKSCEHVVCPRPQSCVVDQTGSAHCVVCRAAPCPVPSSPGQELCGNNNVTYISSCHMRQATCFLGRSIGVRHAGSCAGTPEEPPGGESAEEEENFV
Fibroblast growth factor 10 (Homo sapiens), sequence (O15520 whole entry, looked up): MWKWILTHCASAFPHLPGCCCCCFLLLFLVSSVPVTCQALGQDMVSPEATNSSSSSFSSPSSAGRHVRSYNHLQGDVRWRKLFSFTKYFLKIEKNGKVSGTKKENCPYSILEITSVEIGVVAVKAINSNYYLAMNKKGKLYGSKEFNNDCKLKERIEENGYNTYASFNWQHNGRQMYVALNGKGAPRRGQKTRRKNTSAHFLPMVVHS

With `CN1C(=O)C2C(C1=O)C1C=C(c3ccc(CO)cc3)C2C(c2cccs2)N1C` (stereo not given), the composite z-score in test [1] was -0.27; in [5], 0.989; in [7] it was -0.072; in [8] it was -0.518; in [9], -0.133; in test [10], 0.637. The composite z-score in test [11] is 0.609; in test [12] it was 0.0014; in [13] it was 0.381; in test [15] it was -0.0606; in test [16], 0.378; in [17] it was -0.2. Also, the composite z-score in test [18] is -0.164; in test [19], -0.0556; in test [20] it was 0.779. The z-score is -0.208 (inactive) in [2]; -2.24 (inactive) in test [3]; 1.33 (inactive) in test [4]; 1.24 (inactive) in test [6]; -0.516 (inactive) in test [14].

As for `CN1C=C(C(=O)OCCS(C)(=O)=O)C(C(=O)OCCS(C)(=O)=O)=CC(CCCO)=CC1c1ccc(CN2CCCC2)cc1` (stereo not given), the composite z-score in test [1] was found to be 1.48; in test [5] it was 3.06; in [7], 0.383; in test [8] it was 0.845; in test [9] it was 0.984; in [10], 0.273. Also, the composite z-score in [11] was 0.867; in [12] it was 0.633; in [13], 0.539; in test [15], 1.27; in [16] it was 1.3; in test [17] it was 0.566. The composite z-score in test [18] worked out at 1.32; in [19], 0.602; in [20], 0.969. Also, the z-score in [2] is 0.897 (inactive); in test [3], -6.78 (inactive); in test [4], -0.781 (inactive); in test [6] it was 0.0324 (inactive); in [14] it was -0.0863 (inactive).

As for `COCCOC(=O)N1C(=O)[C@@]2(c3cc(C#CC4=CCCCC4)ccc31)[C@H](C(=O)N1CCc3cc(OC)c(OC)cc3C1)[C@H]1C(=O)O[C@H](c3ccccc3)[C@H](c3ccccc3)N1[C@@H]2c1ccc(O)cc1`, the composite z-score in [1] is 1.5; in test [5] it was 2.68; in test [7] it was 1.08; in test [8] it was 0.552; in [9], 1.16; in test [10] it was 0.657. Besides, the composite z-score in test [11] was 1.04; in test [12], 0.26; in [13] it was -0.0061; in test [15], 0.438; in test [16], 1.12; in test [17] it was 1.32. Further, the figures for the composite z-score in test [18], in test [19] and in test [20] were 0.583, 0.391 and 0.732, respectively. The z-score in [2] was 1.68 (inactive); in test [3], 0.94 (inactive); in test [4], 2.7 (inactive); in test [6], 0.951 (inactive); in test [14], -0.258 (inactive).

For `Cc1ccc(S(=O)(=O)N2[C@@H](c3ccccc3)C(C(=O)O)=CC[C@H]2c2ccc(C#N)cc2)cc1`, the composite z-score in [1] was 1.21; in [5], 3.39; in [7] it was -0.003; in test [8] it was -0.495; in test [9], 0.721; in [10], -0.0238. In addition, the composite z-score in test [11] was found to be 1.16; in [12] it was 0.543; in test [13], 0.864; in [15] it was 0.888; in [16], 0.379; in test [17], 0.0164. Further, the values for the composite z-score in [18], in test [19] and in test [20] were 0.273, -0.522 and 0.667, respectively. In addition, the z-score in [2] is -0.143 (inactive); in test [3], 0.612 (inactive); in test [4] it was -0.371 (inactive); in test [6], -1.5 (inactive); in [14], -0.0152 (inactive).

Take `COCCOC(=O)N1C(=O)[C@@]2(c3ccccc31)[C@H](c1ccc(OCCO)cc1)N1[C@H](c3ccccc3)[C@H](c3ccccc3)OC(=O)[C@H]1[C@@H]2C(=O)N1CCN(c2ncccn2)CC1`: the composite z-score in test [1] was determined as 1.54; in test [5], 2.5; in test [7] it was 0.101; in [8], 1.34; in test [9], 1.05; in test [10], 0.241. Further, the composite z-score in [11] stood at 1.22; in test [12], 0.639; in test [13], 0.539; in [15], 1.42; in test [16], 1.34; in test [17], 0.791. Moreover, the composite z-score in test [18] came out at 1.44; in [19], 1.09; in test [20], 0.943. The z-score in [2] was 1.52 (inactive); in test [3], 1.01 (inactive); in [4], 5.4 (inactive); in test [6], 0.374 (inactive); in test [14], -0.483 (inactive).
